For some of these results: Measured potencies and affinities stand elsewhere.

Holding throughout (set-up): scale not given: direction of the effect not stated beside the values
The target of assay [1] is Protein translocase subunit SecA (Escherichia coli (strain K12)) (UniProt P10408). Nature of the assay: Assay to Identify E. coli SecA ATPase Inhibitors. Type of assay: functional. The following applies: 30 µM.
The target of assay [2] is T1, Ubiquitin-activating enzyme e1, putative (Leishmania donovani (strain BPK282A1)) (UniProt E9BSI1).
T1 sequence (whole entry): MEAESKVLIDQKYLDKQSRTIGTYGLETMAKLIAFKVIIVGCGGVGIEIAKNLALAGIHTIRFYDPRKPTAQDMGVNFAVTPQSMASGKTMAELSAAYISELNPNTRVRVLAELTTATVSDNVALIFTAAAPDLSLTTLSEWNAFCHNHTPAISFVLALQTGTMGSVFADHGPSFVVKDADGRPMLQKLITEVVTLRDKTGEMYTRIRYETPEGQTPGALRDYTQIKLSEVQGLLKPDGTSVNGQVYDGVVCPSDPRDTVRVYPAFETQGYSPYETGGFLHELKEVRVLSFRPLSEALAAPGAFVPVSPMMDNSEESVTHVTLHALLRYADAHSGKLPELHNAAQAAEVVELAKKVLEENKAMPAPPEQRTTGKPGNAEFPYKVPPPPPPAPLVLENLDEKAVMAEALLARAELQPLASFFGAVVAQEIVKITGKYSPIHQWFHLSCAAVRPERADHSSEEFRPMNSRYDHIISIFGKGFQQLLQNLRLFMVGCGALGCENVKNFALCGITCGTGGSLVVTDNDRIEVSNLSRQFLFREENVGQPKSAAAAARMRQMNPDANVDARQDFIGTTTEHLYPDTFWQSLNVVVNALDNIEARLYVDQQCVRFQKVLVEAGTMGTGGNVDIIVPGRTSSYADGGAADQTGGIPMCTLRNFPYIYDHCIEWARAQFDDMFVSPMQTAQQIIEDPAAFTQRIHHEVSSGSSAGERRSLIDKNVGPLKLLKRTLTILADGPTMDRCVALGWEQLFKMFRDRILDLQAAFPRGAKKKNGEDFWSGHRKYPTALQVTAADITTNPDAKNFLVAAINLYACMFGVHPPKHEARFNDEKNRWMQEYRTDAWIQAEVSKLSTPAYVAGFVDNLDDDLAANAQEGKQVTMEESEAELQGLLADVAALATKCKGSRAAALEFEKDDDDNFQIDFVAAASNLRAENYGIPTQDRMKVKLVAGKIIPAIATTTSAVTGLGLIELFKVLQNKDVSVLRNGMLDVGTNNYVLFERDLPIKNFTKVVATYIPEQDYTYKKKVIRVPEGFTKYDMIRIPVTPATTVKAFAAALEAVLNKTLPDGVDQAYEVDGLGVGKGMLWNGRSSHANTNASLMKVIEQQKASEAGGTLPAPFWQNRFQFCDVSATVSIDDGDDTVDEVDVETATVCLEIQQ
Nature of the assay: Leishmania donovani Ubiquitin Activating Enzyme (LdE1). In kind it is functional. The following applies: 30 µM.

The target in assay [3] is AMP-activated protein kinase, AMPK (Homo sapiens) (UniProt P54646+O43741+P54619+Q9UGJ0+Q9Y478+Q13131+Q9UGI9). The assay is described as follows: AMP-dependent Kinase enzyme assay. An in vitro enzyme assay that detects ADP turnover that is directly proportional to AMPK activity. This uses naive AMPK that is activated during the assay with MK-8722. In kind it is functional. The following applies: 30 µM.

The target in assay [4] is Sialic acid-binding Ig-like lectin 9 (Homo sapiens) (UniProt Q9Y336). The assay is described as follows: Hs-Siglec9 ALPHAscreen SOP 20170721. The following applies: 10 µM. (Alpha assays give light when donor and acceptor beads are brought close together.)
Chain of Sialic acid-binding Ig-like lectin 9 (Homo sapiens) (Q9Y336 whole entry): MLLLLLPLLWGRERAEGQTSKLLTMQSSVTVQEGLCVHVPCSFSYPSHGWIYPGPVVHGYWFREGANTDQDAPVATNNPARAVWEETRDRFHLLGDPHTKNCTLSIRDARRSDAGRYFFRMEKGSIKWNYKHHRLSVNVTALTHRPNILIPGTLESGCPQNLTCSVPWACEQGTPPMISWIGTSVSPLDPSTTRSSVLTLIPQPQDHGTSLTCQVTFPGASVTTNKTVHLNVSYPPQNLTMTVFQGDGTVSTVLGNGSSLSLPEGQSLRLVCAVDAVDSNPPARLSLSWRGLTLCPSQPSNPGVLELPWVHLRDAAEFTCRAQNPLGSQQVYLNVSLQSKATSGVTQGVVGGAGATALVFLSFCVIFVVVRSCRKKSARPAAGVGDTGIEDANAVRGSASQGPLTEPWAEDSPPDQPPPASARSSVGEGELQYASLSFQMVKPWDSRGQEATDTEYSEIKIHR
In another assay the test system is Trypanosoma cruzi. The assay is described as follows: Trypanosoma cruzi phosphomannomutase and mannose-1-phosphate guanylyltransferase assay. In kind it is functional. The settings on record: 10 µM.
Assay [5] deals with T2, Arginase-2, mitochondrial (Homo sapiens) (UniProt P78540).
T2 sequence (whole entry): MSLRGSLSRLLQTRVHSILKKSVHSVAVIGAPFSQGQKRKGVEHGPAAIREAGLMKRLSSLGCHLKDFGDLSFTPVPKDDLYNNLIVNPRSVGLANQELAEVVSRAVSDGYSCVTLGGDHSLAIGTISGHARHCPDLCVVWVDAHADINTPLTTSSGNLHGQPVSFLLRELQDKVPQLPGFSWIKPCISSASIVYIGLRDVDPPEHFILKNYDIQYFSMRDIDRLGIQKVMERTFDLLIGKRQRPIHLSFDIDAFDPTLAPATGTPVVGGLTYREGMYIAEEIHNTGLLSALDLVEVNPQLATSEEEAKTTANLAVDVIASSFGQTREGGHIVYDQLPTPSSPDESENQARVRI
Nature of the assay: in vitro enzyme assay to detect the production of urea directly proportional to the activity of Arginase II. Note: in the data most compounds retested in dose-response had high values. In kind it is functional. The settings on record: 33.3 µM.

Assay [6] deals with T3, Proteasome subunit beta (Trypanosoma cruzi) (UniProt O96673).
T3 sequence (whole entry): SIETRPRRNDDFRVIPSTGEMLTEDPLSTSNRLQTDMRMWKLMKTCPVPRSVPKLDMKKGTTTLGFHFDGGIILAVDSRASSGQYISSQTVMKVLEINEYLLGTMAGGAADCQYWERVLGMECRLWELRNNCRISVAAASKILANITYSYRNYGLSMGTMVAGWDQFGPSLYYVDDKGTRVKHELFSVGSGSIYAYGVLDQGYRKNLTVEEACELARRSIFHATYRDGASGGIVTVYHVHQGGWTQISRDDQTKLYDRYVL
Nature of the assay: Trypanosoma cruzi proteasome chymotrypsin-like activity (TcProtChymo) assay. Note: in the data most compounds retested in dose-response had high values. Type of assay: functional. The settings on record: 9.37 µM.

The species entered for a further assay is Homo sapiens. The assay is described as follows: To identify inhibition of the IFN signalling (Jak-Stat) pathway via expression of an eGFP reporter gene under the control of an IFN-stimulated response element (ISRE) containing MxA promoter. The following applies: 30 µM. In kind it is functional. (In general: In a reporter assay the amount or activity of a reporter protein is the signal.)

For assay [7], the target named is T4, Tyrosyl-tRNA synthetase, putative (Trypanosoma cruzi (strain CL Brener)) (UniProt Q4DSP6).
T4 sequence (whole entry): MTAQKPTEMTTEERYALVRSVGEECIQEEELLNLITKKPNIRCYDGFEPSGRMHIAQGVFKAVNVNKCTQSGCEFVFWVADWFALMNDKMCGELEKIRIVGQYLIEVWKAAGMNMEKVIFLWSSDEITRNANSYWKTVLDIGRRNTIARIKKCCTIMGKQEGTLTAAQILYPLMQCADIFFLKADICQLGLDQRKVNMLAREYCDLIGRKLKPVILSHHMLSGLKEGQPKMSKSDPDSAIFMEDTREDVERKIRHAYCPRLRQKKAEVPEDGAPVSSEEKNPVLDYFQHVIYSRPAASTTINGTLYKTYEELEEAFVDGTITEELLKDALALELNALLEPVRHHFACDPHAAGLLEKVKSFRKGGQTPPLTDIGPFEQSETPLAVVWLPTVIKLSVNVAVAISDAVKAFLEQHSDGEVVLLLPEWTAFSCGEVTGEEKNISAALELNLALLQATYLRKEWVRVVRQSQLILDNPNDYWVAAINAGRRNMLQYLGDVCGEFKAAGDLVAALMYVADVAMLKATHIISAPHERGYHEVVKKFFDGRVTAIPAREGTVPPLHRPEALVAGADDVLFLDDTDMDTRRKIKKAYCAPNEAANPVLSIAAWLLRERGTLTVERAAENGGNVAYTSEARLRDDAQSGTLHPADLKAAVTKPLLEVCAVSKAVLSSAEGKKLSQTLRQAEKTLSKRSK
The assay is described as follows: Trypanosoma cruzi tyrosyl tRNA synthetase (TcYRS) _High Tyrosine SOP. Note: in the data most compounds retested in dose-response had high values. The settings on record: 30 µM. In kind it is functional.

Assay [8] deals with T4, Tyrosyl-tRNA synthetase, putative (Trypanosoma cruzi (strain CL Brener)). The assay is described as follows: Trypanosoma cruzi tyrosyl tRNA synthetase (TcYRS) SOP. Type of assay: functional. The following applies: 30 µM.
Assay [9] addresses Chromo domain-containing protein 1 (Saccharomyces cerevisiae (strain ATCC 204508 / S288c) (Baker's yeast)) (UniProt P32657). Nature of the assay: ScCHD-1 Enzyme Inhibition Assay. Note: in the data most compounds retested in dose-response had high values. In kind it is functional. The settings on record: 30 µM.

Chain of Protein translocase subunit SecA (Escherichia coli (strain K12)) (P10408 whole entry): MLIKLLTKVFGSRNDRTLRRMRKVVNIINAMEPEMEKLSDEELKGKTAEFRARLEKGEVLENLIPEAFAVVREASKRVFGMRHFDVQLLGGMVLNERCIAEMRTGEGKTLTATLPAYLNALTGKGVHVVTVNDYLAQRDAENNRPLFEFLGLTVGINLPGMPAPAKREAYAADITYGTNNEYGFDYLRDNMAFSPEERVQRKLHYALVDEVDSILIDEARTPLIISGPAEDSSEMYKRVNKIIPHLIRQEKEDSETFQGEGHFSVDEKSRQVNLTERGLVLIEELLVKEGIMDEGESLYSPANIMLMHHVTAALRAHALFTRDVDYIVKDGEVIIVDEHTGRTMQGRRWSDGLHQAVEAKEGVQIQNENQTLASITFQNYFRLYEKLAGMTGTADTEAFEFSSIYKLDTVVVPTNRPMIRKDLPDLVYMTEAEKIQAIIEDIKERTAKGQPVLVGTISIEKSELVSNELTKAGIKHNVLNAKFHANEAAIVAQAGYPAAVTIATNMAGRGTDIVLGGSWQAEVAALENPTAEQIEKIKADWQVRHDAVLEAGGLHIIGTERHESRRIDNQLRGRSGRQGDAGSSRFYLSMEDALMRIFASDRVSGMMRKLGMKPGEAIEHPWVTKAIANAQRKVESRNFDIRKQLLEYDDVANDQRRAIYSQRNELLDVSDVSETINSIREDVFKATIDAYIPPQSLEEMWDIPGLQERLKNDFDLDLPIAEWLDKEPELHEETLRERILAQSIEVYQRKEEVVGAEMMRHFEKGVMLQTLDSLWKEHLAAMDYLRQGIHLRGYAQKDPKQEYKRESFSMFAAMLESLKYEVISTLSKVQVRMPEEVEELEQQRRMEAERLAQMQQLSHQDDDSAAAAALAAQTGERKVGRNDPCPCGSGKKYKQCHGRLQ
Chain of Chromo domain-containing protein 1 (Saccharomyces cerevisiae (strain ATCC 204508 / S288c) (Baker's yeast)) (P32657 whole entry, the tested form may be a part): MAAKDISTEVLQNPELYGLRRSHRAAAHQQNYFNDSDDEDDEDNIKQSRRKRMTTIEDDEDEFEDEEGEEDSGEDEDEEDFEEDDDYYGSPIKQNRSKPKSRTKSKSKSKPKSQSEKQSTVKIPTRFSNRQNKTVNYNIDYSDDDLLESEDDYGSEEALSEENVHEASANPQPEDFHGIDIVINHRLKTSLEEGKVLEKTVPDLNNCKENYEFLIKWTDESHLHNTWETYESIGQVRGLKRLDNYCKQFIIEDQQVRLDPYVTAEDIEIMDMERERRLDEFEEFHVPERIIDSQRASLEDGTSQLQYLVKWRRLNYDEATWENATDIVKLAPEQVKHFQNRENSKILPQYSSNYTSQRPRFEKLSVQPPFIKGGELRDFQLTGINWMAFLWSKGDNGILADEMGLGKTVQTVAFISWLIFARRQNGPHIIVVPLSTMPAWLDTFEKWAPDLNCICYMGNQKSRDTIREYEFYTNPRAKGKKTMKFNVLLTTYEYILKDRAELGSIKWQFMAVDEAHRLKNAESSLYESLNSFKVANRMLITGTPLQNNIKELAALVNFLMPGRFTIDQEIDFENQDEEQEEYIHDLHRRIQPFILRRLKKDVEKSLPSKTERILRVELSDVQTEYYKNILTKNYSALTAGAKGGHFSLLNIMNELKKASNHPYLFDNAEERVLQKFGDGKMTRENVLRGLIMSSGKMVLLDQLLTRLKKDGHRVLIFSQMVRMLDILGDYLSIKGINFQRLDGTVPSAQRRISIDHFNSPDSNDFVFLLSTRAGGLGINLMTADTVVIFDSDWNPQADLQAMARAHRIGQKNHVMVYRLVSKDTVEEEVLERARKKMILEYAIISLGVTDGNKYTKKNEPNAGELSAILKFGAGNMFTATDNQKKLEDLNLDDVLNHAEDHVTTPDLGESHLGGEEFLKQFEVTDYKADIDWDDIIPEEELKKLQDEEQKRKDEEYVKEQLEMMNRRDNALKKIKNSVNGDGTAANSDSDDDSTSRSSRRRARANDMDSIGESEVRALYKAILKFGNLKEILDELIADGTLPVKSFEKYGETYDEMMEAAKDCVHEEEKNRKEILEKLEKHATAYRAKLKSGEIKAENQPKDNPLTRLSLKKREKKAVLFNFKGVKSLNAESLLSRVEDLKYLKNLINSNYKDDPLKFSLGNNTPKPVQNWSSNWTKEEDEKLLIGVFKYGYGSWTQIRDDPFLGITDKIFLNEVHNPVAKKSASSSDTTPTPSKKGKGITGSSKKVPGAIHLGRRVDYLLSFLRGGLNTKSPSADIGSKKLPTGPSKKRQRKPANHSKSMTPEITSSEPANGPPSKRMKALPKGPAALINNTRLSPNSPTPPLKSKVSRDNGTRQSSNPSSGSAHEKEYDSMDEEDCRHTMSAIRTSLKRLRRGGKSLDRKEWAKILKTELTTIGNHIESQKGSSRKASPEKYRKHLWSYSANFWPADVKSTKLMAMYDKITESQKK

Take `COc1ccc(C(=O)N2CCC(Nc3cccnn3)CC2)c(OC)c1`: the Percent Effect in assay [1] was 1.87%; in assay [2], -3.8%; in assay [3], 3.46%; in assay [4] it was 2.44%; with Trypanosoma cruzi it was -4.41%; in [5], 5.38%. The Percent Effect in assay [6] was 0.858%; in the assay listed under Homo sapiens, 0.418%; in assay [7], -1.04%; in assay [8], 2.53%; in assay [9], -16%.
Turning to `O=C(CN1CCC(c2ccnn2CCO)CC1)NCc1cccs1`, the Percent Effect in assay [1] is -3.33%; in assay [2], 15.2%; in assay [3], -3.55%; in assay [4], -6.32%; in the assay with Trypanosoma cruzi, 1.23%; in assay [5] it was 1.52%. In addition, the Percent Effect was 2.87% in assay [6]; -10.7% in the assay listed under Homo sapiens; 8.37% in assay [7]; 24.1% in assay [8]; -5.84% in [9].
Consider `Cc1cc(CN2CCC(c3ccnn3CCO)CC2)no1`, for which the Percent Effect in assay [1] is -3.65%; in assay [2], 20.2%; in [3], -6.78%; in assay [4], 7.01%; with Trypanosoma cruzi, 6.7%; in assay [5] it was 3.8%. For the same compound, the Percent Effect was 7.45% in [6]; -6.11% in the assay filed under Homo sapiens; 4.43% in [7]; 21.5% in assay [8]; -6.58% in assay [9].
Turning to `COc1ccc(CC(=O)N(C)Cc2nnc3ccccn23)cc1`, the Percent Effect in [1] is -4.71%; in [2], 26%; in [3], 2.72%; in [4], -2.77%; in the assay with Trypanosoma cruzi it was 3.62%; in assay [5], -6.53%. The Percent Effect in assay [6] worked out at 17.1%; in the assay listed under Homo sapiens, 12.6%; in assay [7], 8.57%; in [8], 25.9%; in [9] it was 77.9%.
As for `O=C(NCCNc1ncccn1)N1CCN(Cc2cccnc2)CC1`, the Percent Effect in assay [1] was -10.3%; in assay [2], 13.5%; in assay [3], -7.65%; in [4] it was 22.9%; with Trypanosoma cruzi, 10.5%; in assay [5], -16%. Besides, the Percent Effect is 6.13% in assay [6]; 2.94% in the assay listed under Homo sapiens; 7.39% in [7]; 23.5% in assay [8]; -14.1% in assay [9].
For the compound `Cc1ccsc1CNC(=O)NC1CCCc2c1cnn2CCO` (stereo unspecified), the Percent Effect in assay [1] is -6.41%; in [2], 2.67%; in assay [3] it was 2.26%; in assay [4], 2.19%; with Trypanosoma cruzi, -1.27%; in assay [5], -3.12%. The Percent Effect was 13.4% in assay [6]; -12.2% in the assay listed under Homo sapiens; 6.01% in assay [7]; 18.5% in assay [8]; -4.15% in assay [9].
For the compound `CN1CCC(NC(=O)NCc2csc(Br)c2)CC1`, the Percent Effect in assay [1] was -2.29%; in assay [2], 13.5%; in assay [3] it was 4.89%; in [4], 6.05%; with Trypanosoma cruzi it was 3.25%; in [5], -3.88%. Besides, the Percent Effect was 10.4% in [6]; 2.14% in the assay filed under Homo sapiens; 9.9% in assay [7]; 18.3% in assay [8]; -4.58% in [9].
On to `Cc1ccc(C(=O)N2CCN(C(=O)NC(C)Cn3ccnc3)CC2)o1` (stereo unspecified), for which the Percent Effect in [1] is -1.19%; in [2] it was 10.5%; in assay [3], 2.03%; in assay [4], 13.1%; with Trypanosoma cruzi it was 3.38%; in assay [5], 2.3%. Besides, the Percent Effect in [6] is 4.51%; in the assay listed under Homo sapiens it was 18.1%; in assay [7], 3.43%; in assay [8], 19.5%; in [9] it was -13.5%.
`CS(=O)(=O)N1CCC(C(=O)NC(Cc2ccsc2)c2nccs2)CC1` (stereo unspecified): the Percent Effect in [1] was -5.37%; in assay [2] it was 9.46%; in [3], 6.1%; in assay [4] it was -1.37%; in the assay with Trypanosoma cruzi it was -3.36%; in assay [5], -1.16%. Besides, the Percent Effect in assay [6] came out at 2.65%; in the assay listed under Homo sapiens it was 12.9%; in [7], 0%; in [8], 11.7%; in assay [9], 2.8%.
Regarding `COCc1n[nH]/c(=N/C(=O)COc2cnc(C)cc2O)s1`, the Percent Effect in assay [1] is -1.58%; in [2], -5.26%; in [3], 2.8%; in assay [4] it was 1.24%; with Trypanosoma cruzi, -6.33%; in assay [5] it was -1.18%. Besides, the Percent Effect is 9.3% in assay [6]; -1.08% in the assay filed under Homo sapiens; 3.19% in [7]; 5.2% in assay [8]; -4.33% in assay [9].
Turning to `COc1ccnc(N2CCN(C(=O)c3csc(C(C)C)n3)CC2)n1`, the Percent Effect in assay [1] was -7.52%; in [2] it was 10.8%; in assay [3], -3.77%; in [4], 29.4%; in the assay on Trypanosoma cruzi, 9.68%; in assay [5] it was 5.21%. Further, the Percent Effect in assay [6] is 7.3%; in the assay filed under Homo sapiens, 13%; in assay [7], 4.3%; in [8], 11.1%; in assay [9], -11.3%.

For the origin of these results see ChEMBL document CHEMBL3988442, “University of Dundee, Small-Polar-MMV Screening Library” (2021).
